Screening data deposited in PubChem by several laboratories.
Shown are actives, neighbours in structure and some others; about 2% of the full set was active somewhere.
Jurkat NFkB inh – inhibitors of induced NF-kB luciferase reporter, primary screen, TCR NF-kB activation inhibitor project, cell-based, luminescence, uHTS; Jurkat, PMA/ionomycin-induced NF-kB luciferase reporter; inhibition, % at 4 µM; 330,000 tested, 0.53% active; in the data active = inhibition above about 50%
COUP-TFII inh – NR2F2 transcriptional activity inhibitors, primary screen, cell-based, luciferase reporter, HEK293T, luminescence | COUP transcription factor 2 (Homo sapiens), P24468 | HEK293T NGFI-A luciferase reporter | inhibition, % at 8.6 µM | 370,000 tested, 0.7% active | AID 686940, 2013;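 active = inhibition above a per-plate cutoff, mean inhibition of test wells between control levels plus 3 SD, cut at about 38% in these data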;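 note: cells cotransfected with COUP-TFII expression vector driving the NGFI-A reporter; 0% = median of COUP-TF2 test wells and 100% = reporter-only cells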
GalR3 antag – GalR3 antagonists in HEK293 cells, primary screen, cell-based, fluorescence readout; AID 651719, 2012; inhibition, % at 3 µM; HEK293 GalR3-CNG cAMP membrane potential fluorescence; galR3 body fused to GalR1 C-terminus; 360,000 tested, 0.44% active;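 active = inhibition above the screen-wide average plus 3 SD, cut at about 13% in these data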;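 note: forskolin and galanin both at EC90 stimulate the cells; cAMP rise reported by CNG channel membrane potential dye signal; 0% = forskolin plus galanin with DMSO and 100% = forskolin alone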
Target sequence (O60755 1-299 limits assumed): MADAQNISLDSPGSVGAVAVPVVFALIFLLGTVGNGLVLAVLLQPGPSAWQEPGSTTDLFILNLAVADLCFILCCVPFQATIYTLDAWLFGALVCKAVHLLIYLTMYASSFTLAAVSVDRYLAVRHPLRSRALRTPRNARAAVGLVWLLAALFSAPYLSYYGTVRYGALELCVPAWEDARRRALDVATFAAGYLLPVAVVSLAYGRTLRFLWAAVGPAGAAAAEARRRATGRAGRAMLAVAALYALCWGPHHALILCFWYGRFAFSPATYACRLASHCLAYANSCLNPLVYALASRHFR
Gli-Sufu antag – Gli-Sufu pathway antagonists, primary screen, luciferase luminescence, Sufu-KO-LIGHT cells, uHTS. Sufu-KO-LIGHT fibroblasts, Gli luciferase reporter luminescence. inhibition, % at 5 µM. 340,000 tested, 0.74% active. AID 588413, 2011;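 active = inhibition above about 55%, limit read from the data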;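 note: 0% = DMSO-treated cells and 100% = wells with medium but no cells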
697 NFkB inh – inhibitors of PMA/ionomycin-induced NF-kB reporter, 697 cells, primary screen, B-cell NF-kB inhibitor project, cell-based, luminescence, uHTS | 697 B-cell NF-kB luciferase reporter, 16 h | inhibition, % at 4 µM | 330,000 tested, 0.33% active | AID 435022, 2010; in the data active = inhibition above about 35%
697 NFkB conf – PMA/ionomycin-induced NF-kB reporter inhibitors, 697 retest, confirmation, B-cell NF-kB inhibitor project, cell-based, luminescence, single concentration; AID 449746, 2010; shares compounds with 697 NFkB inh; 2,000 tested, 35% active; 697 B-cell NF-kB luciferase, 16 h; inhibition, % at 4 µM; in the data active = inhibition mostly above about 28%, no sharp cut-off; inactive = mostly below about 22%
* hit, by the source's call; i = inactive; x = not tested or not shown.

SMILES	Jurkat NFkB inh	COUP-TFII inh	GalR3 antag	Gli-Sufu antag	697 NFkB inh	697 NFkB conf
COC(=O)C1=C[C@@H](C(=O)OC)C2C3=C(C(=O)C24CCCCC4)[C@H](C)n2c(=O)n(-c4ccccc4)c(=O)n2[C@@H]3C1 (stereo not given in full)	6	-5	-4	0	38*	14
C/C(=N\NC1=NCCN1)c1ccccc1	-16	1	-7	0	4	x
Cc1cc(C)cc(OCc2nnc(SCC(=O)c3ccccc3)o2)c1	5	3	-6	-1	46*	45*
COc1ccc(OC)c(S(=O)(=O)N2CCCCC2C(=O)N2CCN(Cc3ccc(F)cc3)CC2)c1 (stereo not given)	x	15	x	x	x	x
CCCC1CCC2(CCC(=O)N2CCOC)CC1 (stereo not given)	x	4	x	x	x	x
O=C(COc1ccc(Br)cc1Br)NC(=O)NC1CCCC1	-73	-52	-3	-43	-66	x
CCCCc1cc(=O)oc2cc(OCC(=O)N(CC)CC)ccc12	9	-18	-4	-4	39*	21
O=C(c1ccc(N2CCCC2)c([N+](=O)[O-])c1)N1CCc2ccccc2C1	3	-10	-4	17	37*	16
CC(=O)CCSc1ncnc2sc(-c3ccccc3)cc12	-126	-26	-2	-75	-336	-164
COc1ccc(OC)c(S(=O)(=O)N2CCCC(C(=O)N3CCN(Cc4ccccc4)CC3)C2)c1 (stereo not given)	x	8	x	x	x	x
COC(=O)C1CN(Cc2ccccc2)CCS(=O)(=O)N1Cc1ccc(C(F)(F)F)cc1 (stereo not given)	x	14	x	x	x	x
COc1ccc(NC(=O)c2ccc(COc3ccccc3Br)o2)cc1OC	2	-16	-4	-12	43*	5
Cc1nc(C)c(-c2csc(Nc3ccccn3)n2)s1	-131	3	-7	-47	-381	-359
COc1ccc(/C=N/NC(=O)c2cc(-c3ccccc3)nc3ccccc23)cc1O	-19	5	-8	-1	5	x
Cc1cc(NC(=O)CSc2nc3cc(Cl)ccc3o2)no1	-6	-10	-8	-12	-2	x
COc1ccc(S[C@]2(C(=O)N(C)C)CC(=O)N(C(=O)CCc3ccccc3)[C@@H]2c2ccc(OC)cc2)cc1	x	28	x	x	x	x
O=C(Nc1ccc(Cl)c(Cl)c1)Nc1ccccc1C(=O)O	-136	-48	-7	-40	i	i
C=CCN(CC#Cc1ccc(C)cc1)Cc1ccc(OC)cc1OC	x	-6	x	x	x	x
O=C(COC(=O)C1CCN(S(=O)(=O)c2ccc3c(c2)OCCO3)CC1)NC1CCCCC1	8	-1	4	-4	36*	10
Cc1c(-n2c(O)c(C3=c4ccccc4=NC3=O)sc2=S)c(=O)n(-c2ccccc2)n1C	-6	8	-2	5	2	x
C[C@@H]1OCN(C)[C@H]2C[C@H]3c4[nH]c5cccc(-c6ccccc6)c5c4CCN3C[C@@H]12	x	-2	x	x	x	x
Cc1cccc(NC(=O)CSc2nnc(-c3cc(C)n(-c4ccccc4)c3C)o2)c1C	-12	-19	-3	23	71*	25
Cc1ccc2c(c1)COc1c3ccc(C(=O)NCCO)cc3nn1-2	-74	-26	-5	-47	-252	-320
CCOc1ccc(NC(=O)CN(C)C(=O)c2ccc(N3CCCCCC3)c([N+](=O)[O-])c2)cc1OCC	-14	1	-5	3	42*	3
CN1CCN(c2ccc([N+](=O)[O-])cc2C(=O)N2CCOCC2)CC1	-9	6	-1	3	-4	x
SMILES	Jurkat NFkB inh	COUP-TFII inh	GalR3 antag	Gli-Sufu antag	697 NFkB inh	697 NFkB conf
CCNS(=O)(=O)c1ccc2c3c(cccc13)C(=O)N2	5	-14	2	8	38*	19
COc1ccc(-c2nc(-c3ccc(C(=O)O)cc3)no2)cc1	-17	-45	-3	-143	-315	-353
Nc1[nH]c(C(=O)c2ccccc2)c(-c2ccc(Cl)cc2)c1C(=O)NCCC1=CCCCC1	x	10	x	x	x	x
CCOC(=O)c1oc2c(c1C)C(=O)CCC2	3	-4	-11	36	-29	x
COc1cc(OC)cc(-c2cc3nc(C)c(CCC(=O)Nc4nc(C)cs4)c(C)n3n2)c1	10	31	0	24	36*	39*
CCNC(=O)C[C@H]1CC[C@H]2[C@@H](COc3ccc(NC(=O)c4ccc5c(c4)OCO5)cc3C(=O)N2C)O1	x	-5	x	x	x	x
Cc1cccn2c(=O)c3cc(C(=O)NC4CCCCC4)c(=N)n(CCN4CCOCC4)c3nc12	12	-4	-6	-1	53*	39*
COc1ccc(CN2C(=O)N3Cc4ccccc4C3CS2(=O)=O)cc1 (stereo not given)	x	1	x	x	x	x
Cc1ccc(NC(=O)Cn2c(O)c(N=NC(N)=S)c3ccccc32)cc1	-8	20	-11	7	40*	-1
Nc1nc(Nc2ccccc2F)sc1C(=O)c1ccccc1	-58	-35	-8	-38	-260	-21
O=C(CCCN1C(=O)/C(=C/c2ccccc2Cl)SC1=S)NNC(=O)c1ccncc1	17	37	-5	6	48*	56*
CCCCS(=O)(=O)N1C2=NC3=C(C(=O)N(CCOC)C3=O)C3N(C)c4ccccc4[C@]23C[C@H]1CO (stereo not given in full)	x	-2	x	x	x	x
COc1ccc(OC)c(S(=O)(=O)Nc2ccc(-c3ccc4nnc(C)n4n3)cc2)c1	9	-54	-3	3	50*	39*
NC(=O)c1ccccc1NC(=O)Nc1cccc(Cl)c1	-16	12	-6	0	11	x
O=C(CCN1C(=O)NC2(CCCC2)C1=O)Nc1ccc(Sc2ccc(Br)cc2)cc1	x	-7	-6	x	x	x
CC(=O)c1c(C)[nH]c(C(=O)N2CCc3ccccc3C2)c1C	7	-39	-2	1	42*	20
CC(CCN1CCC(C(O)(c2ccccc2)c2ccccc2)CC1)Oc1cccc(F)c1 (stereo not given)	x	-12	x	x	x	x
Cc1oc(-c2ccc(-c3ccccc3)cc2)nc1CN(CCO)C(C)C	-67	-32	-8	-103	-478	-499
CCN1C(=O)c2cccc3c(S(=O)(=O)Nc4ccncc4)ccc1c23	-1	x	x	7	37*	10
CCN(CC(=O)Nc1c(F)cccc1F)C(=O)c1cc([N+](=O)[O-])ccc1N1CCCCC1	5	-10	-3	17	35*	44*
CCCc1cc(C(=O)N/N=C/c2ccc(C)o2)c2ccccc2n1	19	0	-4	-2	-9	x
CC(C)C[C@H]1COc2cccc(F)c2S(=O)(=O)N1Cc1cn(CCC2OCCCO2)nn1	x	12	x	x	x	x
c1ccc(CCc2nc(-c3ccccc3)no2)cc1	-56	-2	-5	-56	-31	x
